Here are results for 14 compounds from PubChem BioAssay (NCI).

About 83,000 compounds went through this panel and 20% of them were active in at least one assay; those are over-represented in the sample as a whole.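 Single-dose data. Exposure time 48 hours. Values below 10 considered active.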 Unmarked numbers belong to inactive results. Active and inactive are the calls of the source.

Some test systems named below: T-47D breast; BT-549 breast; MDA-MB-435 melanoma; SW-620 colon; MCF7 breast; HCT-116 colon; HCC-2998 colon; KM12 colon.
What all share (experiment): NCI-60 one-dose screen, 48 h (100 = growth as untreated, 0 = no growth, -100 = all killed)
Holding throughout (details): 10 µM unless noted

In the case of `Cc1ccc2c(n1)C(=O)C(Cl)=C(Nc1ccccc1C(=O)OC(C)(C)C)C2=O`, the growth with T-47D breast was -25.2% (active); with BT-549 breast, 38.6%; in the experiment with MDA-MB-435 melanoma, 84.7%; with SW-620 colon, -28.3% (active); in the experiment with MCF7 breast it was -60.1% (active); in the experiment on HCT-116 colon, -84.6% (active). Also, the growth was 92.3% in the experiment with HCC-2998 colon and 99.1% in the experiment with KM12 colon.
Regarding `CNc1sc(S(=O)(=O)NC)nc1S(=O)(=O)c1ccc(C)cc1`, the growth in the experiment with T-47D breast was 93.5%; in the experiment with BT-549 breast, 99.5%; in the experiment on MDA-MB-435 melanoma it was 105%; in the experiment on SW-620 colon, 109%; in the experiment with MCF7 breast, 87.6%; in the experiment on HCT-116 colon it was 100%. Further, the growth in the experiment with HCC-2998 colon and with KM12 colon was 103% each time.
On to `COC(=O)N1CCN(CCNCc2ccc(NC(=O)c3ccc(C)c(C#Cc4cnc5cccnn45)c3)cc2C(F)(F)F)CC1`, for which the growth in the experiment on T-47D breast is 34%; with BT-549 breast it was 24.1%; in the experiment with MDA-MB-435 melanoma, -21.8% (active); in the experiment with SW-620 colon, 14.6%; with MCF7 breast, -6.54% (active); with HCT-116 colon, 4.9% (active). Moreover, the results for the growth with HCC-2998 colon and in the experiment with KM12 colon were 14.4% and 4.91% (active), respectively.
On to `CCCCN1C(=O)/C(=c2\sc3n(c2=O)C2C(NN=3)N(CC)C(=O)N2CC)c2cc(C)ccc21` (configuration not stated), for which the growth in the experiment with T-47D breast is 93.8%; in the experiment with BT-549 breast, 96.3%; in the experiment on MDA-MB-435 melanoma it was 84.5%; with SW-620 colon it was 95.1%; in the experiment with MCF7 breast, 80%; with HCT-116 colon, 85.3%. Besides, the figures for the growth in the experiment on HCC-2998 colon and with KM12 colon were 109% and 94.1%, respectively.
`COc1ccc(NC2=C(Br)C(=O)C(C)=C(C)C2=O)cc1OC`: the growth in the experiment with T-47D breast is -8.45% (active); with BT-549 breast, 112%; with MDA-MB-435 melanoma, 102%; with SW-620 colon, 107%; with MCF7 breast, 72.1%; in the experiment on HCT-116 colon it was 90.7%. For the same compound, the growth is 102% in the experiment with HCC-2998 colon and 59.2% in the experiment with KM12 colon.
Consider `COc1ccc(/C=N/NC(=O)CSc2nc(-c3cnccn3)cc(-c3cccs3)c2C#N)cc1OC`, for which the growth is 93.9% with T-47D breast; 38% in the experiment with BT-549 breast; 78.9% in the experiment with MDA-MB-435 melanoma; 60.8% in the experiment on SW-620 colon; 53.7% with MCF7 breast; 55.4% with HCT-116 colon. The growth in the experiment with HCC-2998 colon is 47.3%; in the experiment with KM12 colon, 51.4%.
With `CCN(CC)CCOc1ccc(C(=C(C)c2ccc(OC)cc2)c2ccc(OCCN(CC)CC)cc2)cc1`, the growth in the experiment on T-47D breast is -45.7% (active); with BT-549 breast it was 47.9%; in the experiment with MDA-MB-435 melanoma, -71.5% (active); in the experiment on SW-620 colon, -35.7% (active); in the experiment with MCF7 breast, -64.5% (active); with HCT-116 colon, 0.525% (active). Also, the growth in the experiment with HCC-2998 colon was 3.44% (active); in the experiment with KM12 colon it was 14.7%.
`NS(=O)(=O)c1ccc(CCn2c(-c3ccc(C(=O)O)cc3)nc(-c3ccccc3)c2-c2ccccc2)cc1`: the growth in the experiment with T-47D breast was 104%; with BT-549 breast, 104%; with MDA-MB-435 melanoma, 98.8%; in the experiment with SW-620 colon, 98.6%; in the experiment with MCF7 breast, 93.6%; with HCT-116 colon it was 101%. The growth in the experiment on HCC-2998 colon was 108%; in the experiment on KM12 colon, 107%.
As for `COc1cc(/C=N\NC(=O)c2ccc3nc(-c4ccc(Br)cc4)[nH]c3c2)cc(OC)c1OC`, the growth was 9.41% (active) in the experiment on T-47D breast; 38% in the experiment on BT-549 breast; 52.5% in the experiment with MDA-MB-435 melanoma; 79.1% with SW-620 colon; 6.5% (active) with MCF7 breast; 18% in the experiment with HCT-116 colon. The growth in the experiment with HCC-2998 colon is 73.1%; in the experiment on KM12 colon, 47.1%.
With `COc1ccccc1/C=C/C(=O)c1nnn(-c2ccc(F)cc2)c1C`, the growth with T-47D breast is 54.9%; in the experiment with BT-549 breast it was 62%; in the experiment with MDA-MB-435 melanoma, 23.4%; in the experiment on SW-620 colon it was 19.9%; with MCF7 breast it was 7.51% (active); with HCT-116 colon, 10.7%. Besides, the growth in the experiment on HCC-2998 colon was 81.3%; in the experiment on KM12 colon, 32.6%.
Regarding `O=C1C(N2CCN(c3ccccc3)CC2)=C(Cl)C(=O)c2ncccc21`, the growth in the experiment on T-47D breast is -54.2% (active); with BT-549 breast, 97.3%; in the experiment on MDA-MB-435 melanoma, -67% (active); in the experiment on SW-620 colon, -35% (active); in the experiment with MCF7 breast it was -44.7% (active); with HCT-116 colon it was -56.1% (active). The growth with HCC-2998 colon was 97.8%; in the experiment on KM12 colon, 92.3%.
Turning to `COc1cc2cc(Oc3ccc(NC(=O)Nc4ccc(F)c(C(F)(F)F)c4)cc3)c(C)nc2cc1OCCN(C)C`, the growth in the experiment on T-47D breast is 91.4%; in the experiment with BT-549 breast, 99%; in the experiment on MDA-MB-435 melanoma, 98.2%; in the experiment with SW-620 colon, 53.7%; in the experiment with MCF7 breast it was -89.6% (active); in the experiment with HCT-116 colon, 107%. The results for the growth with HCC-2998 colon and in the experiment on KM12 colon were 104% and 102%, respectively.
For `Cn1c(SCC(=O)c2ccc(F)cc2)nc2ccccc2c1=O`, the growth with T-47D breast was 62.5%; with BT-549 breast it was 97%; with MDA-MB-435 melanoma, 108%; in the experiment on SW-620 colon it was 108%; in the experiment with MCF7 breast, 72.7%; in the experiment on HCT-116 colon, 89.1%. In addition, the growth is 104% in the experiment on HCC-2998 colon and 98.1% with KM12 colon.
Take `C/C(=C(/C)C1CC1CCNC1CCC(NC(=O)OC(C)(C)C)CC1)c1ccccc1` (configuration not stated): the growth was 45.5% with T-47D breast; 85.5% with BT-549 breast; 52.8% with MDA-MB-435 melanoma; 60.7% in the experiment with SW-620 colon; 15.5% with MCF7 breast; 33.6% in the experiment on HCT-116 colon. In addition, the growth in the experiment on HCC-2998 colon is -55.6% (active); with KM12 colon, 73.7%.
